Assay outcomes deposited in PubChem by Sanford-Burnham Center for Chemical Genomics.
SENP7 inh: inhibitors of human SENP7 protease; Q9BQF6; actives 1.5% (n = 330,000); recombinant SENP7, Z-RLRGG-aminoluciferin luminescence, 40 min; inhibition, % at 5 µM;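 active means inhibition above about 50% at the single test dose, limit read from the data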;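 further: plate controls were DMSO with enzyme for no effect and no enzyme buffer wells for full effect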
PPC-1+TRAIL kill: kills PPC-1 cancer cells in the presence of TRAIL; PPC-1 cells + TRAIL, ATPLite viability luminescence; cell killing (% activity), % at 4 µM or 5 µM; actives 0.41% (n = 220,000); AID 1443;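 active means cell killing above 50% in the first pass at 4 µM, then a duplicate retest at 5 µM averaging 50% or more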;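 further: plate controls were cells with TRAIL plus DMSO for no effect and medium-only wells lacking cells for full effect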
SENP6 block: inhibitors of human SENP6 protease; inhibition, % at 10 µM; Recombinant SENP6 catalytic domain, aminoluciferin luminescence; Q9GZR1; AID 2599; actives 1.8% (n = 330,000);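 active means inhibition above about 50% at the single tested dose, limit read from the data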;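 further: plate controls were DMSO wells with enzyme for no effect and DMSO wells lacking enzyme for full effect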
Target sequence (Q9GZR1 628-1112 limits assumed): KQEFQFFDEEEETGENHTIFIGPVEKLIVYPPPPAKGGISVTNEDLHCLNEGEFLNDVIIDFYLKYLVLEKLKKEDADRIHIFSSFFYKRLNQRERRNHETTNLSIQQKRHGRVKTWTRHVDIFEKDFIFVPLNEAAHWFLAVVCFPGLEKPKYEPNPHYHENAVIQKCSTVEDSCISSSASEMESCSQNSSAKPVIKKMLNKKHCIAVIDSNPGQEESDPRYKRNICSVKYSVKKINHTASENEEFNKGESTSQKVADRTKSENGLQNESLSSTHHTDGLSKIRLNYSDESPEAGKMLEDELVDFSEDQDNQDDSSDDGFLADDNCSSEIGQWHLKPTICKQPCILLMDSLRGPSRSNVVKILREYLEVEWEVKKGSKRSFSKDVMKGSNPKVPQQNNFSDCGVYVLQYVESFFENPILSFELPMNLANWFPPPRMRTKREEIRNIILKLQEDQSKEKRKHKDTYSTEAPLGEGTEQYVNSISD
SENP8 block-1: blocks human SENP8 cleavage of Nedd8 substrate; actives 0.64% (n = 360,000); AID 602440; recombinant SENP8, Nedd8 substrate fluorescence; inhibition, % at 20 µM; in the data active means inhibition mostly above about 40%, no sharp cut-off; inactive means mostly below about 27%
C8 TRAIL sens: sensitizes caspase-8 expressing cells to TRAIL; actives 1% (n = 360,000); NB7+C8 cells + TRAIL, ATPlite viability luminescence; inhibition (viability loss, TRAIL sensitization), % at 10 µM;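 active means compounds causing at least 50% loss of cell viability in the single-dose screen, relative to plate controls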
SENP8 block-2: inhibitors of human SENP8 protease; inhibition, % at 10 µM; actives 1.2% (n = 330,000); purified SENP8, Z-RLRGG-aminoluciferin cleavage, luminescence; AID 2540; Q96LD8; in the data active means inhibition above about 50%
SENP8 confirm: human SENP8 inhibition, confirmed | shares compounds with SENP7 inh | Recombinant SENP8, Z-RLRGG-aminoluciferin luminescence, 60 min | inhibition, % at 12.5 µM | actives 40% (n = 6,200) | AID 488912;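 active means mean inhibition across replicates above about 50%, limit read from the data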
SENP6 confirm: confirmation of human SENP6 protease inhibitors. shares compounds with SENP7 inh. recombinant SENP6, Z-RLRGG-aminoluciferin luminescence. inhibition, % at 12.5 µM. actives 58% (n = 6,200)
SENP7 confirm: human SENP7 inhibition, confirmed. shares compounds with SENP7 inh. recombinant SENP7, Z-RLRGG-aminoluciferin luminescence, 40 min. inhibition, % at 12.5 µM. actives 69% (n = 6,200). AID 488917
Casp3 select: inhibits human caspase-3 in SENP selectivity test; shares compounds with SENP7 inh; purified caspase-3, Z-DEVD-aminoluciferin luminescence, 60 min; inhibition, % at 12.5 µM; actives 60% (n = 6,200);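 active means mean inhibition above about 50%, limit read from the data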;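 further: plate controls were enzyme with DMSO for no effect and wells without caspase-3 for full effect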
Luc interf: luminescence interference (SENP counter-screen). actives 39% (n = 6,200). inhibition, % at 12.5 µM. shares compounds with SENP7 inh. AID 488919. Pre-incubated SENP8/Z-RLRGG-aminoluciferin, luciferase luminescence interference;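 active means mean inhibition above about 50% when retested at one dose, limit read from the data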;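 further: plate controls were DMSO wells with completed reaction for no effect and substrate without enzyme for full effect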
* = called active by the depositor; i = inactive; x = no result given. Most compounds without a hit are left out; they make up all but 3% or so of the library.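 How the source made its calls, unless noted: active means mean inhibition above about 50% in the one-dose retest (limit read from the data); inactive means the rest.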

SMILES	SENP7 inh	PPC-1+TRAIL kill	SENP6 block	SENP8 block-1	C8 TRAIL sens	SENP8 block-2	SENP8 confirm	SENP6 confirm	SENP7 confirm	Casp3 select	Luc interf
COc1cccc(/C=N/NC(=O)c2ccoc2C)c1	88*	6	91*	12	2	82*	89*	87*	98*	95*	86*
CCCC(=O)N(c1ccccc1)C1C=CS(=O)(=O)C1 (centres undefined)	2	16	0	21	-4	2	x	x	x	x	x
NC(=O)[C@@H]1CCCN1Cc1c(C(=O)N2CCc3ccccc3C2)nc2ccc(Cl)cn12	-1	x	-3	-27	-13	-2	x	x	x	x	x
COc1ccc2c(C#N)c3ccccn3c2c1	21	5	50*	-391	6	10	26	52*	-1	4	-1
O=C1CCCN1C(=O)COc1ccccc1[N+](=O)[O-]	14	x	5	6	12	-2	x	x	x	x	x
O=C(O)c1ccccc1N=Nc1ccc(O)cc1	-2	x	-12	6	-9	5	x	x	x	x	x
COc1ccc(C(=O)N=c2sc3c(C)ccc(OC)c3n2C)cc1OC	89*	5	84*	-446	13	76*	5	14	15	9	16
CC[n+]1c(/C=C/N(C)c2ccccc2)oc2ccc(Cl)cc21	3	7	4	2	20	10	x	x	x	x	x
CCCc1nnc(NC(=O)CS(=O)(=O)c2ccccc2)s1	-2	x	-12	8	8	-4	x	x	x	x	x
c1csc(-c2nc3ccccc3[nH]2)c1	39	26	53*	i	-1	3	33	31	69*	66*	21
CCc1nc2ccc(C(=O)Nc3cccc(OC)c3)cn2c1N(CC)CCOC	x	x	x	-1	5	x	x	x	x	x	x
CC(=O)c1cccc(NC(=O)C(C)OC(=O)/C=C/c2cccs2)c1 (centres undefined)	-6	x	-2	4	3	3	x	x	x	x	x
CC(=O)N1CCc2cc(S(=O)(=O)CCC(=O)Nc3ccc(Cl)cc3F)ccc21	6	x	15	11	-7	-3	x	x	x	x	x
CCOC(=O)c1c(C)[nH]c(C(=O)OCC(=O)c2ccccc2)c1C	39	x	51*	-7	40	42	46	44	76*	35	17
O=C(Nc1ccc(F)cc1F)c1cc2ccccc2oc1=O	63*	x	28	17	25	7	7	6	46	54*	23
O=C(NCCO)C(=O)NCC(c1cccs1)S(=O)(=O)c1ccc(F)cc1 (centres undefined)	x	x	x	17	4	x	x	x	x	x	x
CC(=O)C[C@H]1SC[C@@H](C(C)C)N1S(=O)(=O)c1ccc(C)cc1	x	x	x	12	1	x	x	x	x	x	x
CC(/C=N\NC(=O)c1cc(C)oc1C)=C\c1ccccc1	82*	43	-14	14	49	72*	14	19	24	25	7
Cc1ccc(NC(=O)c2cc3ccccc3cc2O)cc1	50	x	45	-50	39	15	x	x	x	x	x
Cc1cc(C)nc(SCc2ccc(C(=O)N/N=C/C3CCCCC3)cc2)n1	-8	13	-13	6	0	-6	x	x	x	x	x
Cc1cc(C(F)(F)F)c(C#N)c(SCC(=O)Nc2nc3ccccc3s2)n1	91*	11	80*	19	44	89*	20	16	12	20	2
COc1ccccc1/C=C1/C(=O)N(c2ccccc2)N=C1C	60*	x	14	31	-22	-3	-5	2	-10	1	2
CCc1ccc2nc(N3C(=O)c4oc5ccccc5c(=O)c4C3c3ccc(OC)c(OC)c3)sc2c1 (centres undefined)	2	6	-1	x	x	-3	x	x	x	x	x
COc1cccc(C(N)=O)c1	-22	x	-22	7	2	-18	x	x	x	x	x
O=C(Nc1ccc2c(c1)OCO2)c1csc([C@H]2C[C@H](O)[C@@H](CO)O2)n1	x	x	x	7	5	x	x	x	x	x	x
SMILES	SENP7 inh	PPC-1+TRAIL kill	SENP6 block	SENP8 block-1	C8 TRAIL sens	SENP8 block-2	SENP8 confirm	SENP6 confirm	SENP7 confirm	Casp3 select	Luc interf
COc1ccccc1CNC(=O)COc1ccccc1C(=O)c1cnn(-c2ccccc2)c1	3	x	51*	-15	12	25	32	26	61*	37	28
Cc1ccc(OCc2ccc(C(=O)O)o2)cc1C	82*	x	88*	26	-11	84*	4	93*	101*	41	93*
CC1CCCN(CC(O)CN)C1 (centres undefined)	-13	-5	-5	14	-7	-4	x	x	x	x	x
N#CCC(=O)Nc1ccc(C(=O)NCc2cccc(Cl)c2)cc1	-7	16	-18	7	-7	1	x	x	x	x	x
Cc1nc2ccccc2c2c1C(=O)N(c1cccc(C(=O)O)c1)C2=O	-4	1	-3	8	0	4	x	x	x	x	x
COc1ccc(Nc2nnc(-c3ccncc3)s2)cc1Cl	96*	x	73*	-276	9	66*	30	24	44	54*	6
N/C(=N\N=C\c1cccc(O)c1)c1nonc1N	97*	11	95*	18	13	95*	97*	99*	102*	98*	94*
Cc1cccc(-c2nnc(-c3ccccc3)o2)c1	86*	16	88*	5	16	74*	4	86*	98*	82*	66*
CCOC(=O)c1c(C)oc2c1cc(O)c1ccccc12	72*	36	29	-48	2	26	3	13	7	6	-2
Cc1ccc(NC(=O)c2oc3ccccc3c2C)nc1	47	x	55*	-2	0	15	37	30	70*	42	11
Cc1ccc(N2NC(C)(c3cccs3)NC2=S)cc1 (centres undefined)	-14	22	37	13	5	6	x	x	x	x	x
Fc1ccc(/C=N/Nc2ccccn2)cc1	64*	0	66*	11	11	46	30	42	82*	56*	42
COc1ccc(CN2CCCCC2C(=O)Nc2ccc(OC)c(OC)c2)cc1OC (centres undefined)	1	-2	4	10	5	-8	x	x	x	x	x
